About 3,700 (7%) of roughly 53,000 sequences were called active. Shown is part of a subset that was picked to be rich in actives. Values without a mark were called inactive.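 The calls were made as follows: active = gene knockdowns whose robust z-score for IL-1 alpha signal is at least 2 or at most -2, so actives lie on both sides; inactive = the rest.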

This experiment in a line: Components of the Cytosolic LPS Sensing Pathway: Gene Identification via Genome-wide siRNA Screen.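 Also: robust z of the log signal after scaling to non-targeting control siRNA wells of the plate.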 The conditions noted are these: RAW264.7 macrophages, IL-1a HTRF, actives lie on both sides, screened at 100 nM (by protocol), cells primed 5 h with Pam3CSK4 first. Put shortly:
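RAW264.7; siRNA 100 nM final, RNAiMAX, 48h 37 degrees C; Pam3CSK4 5 h; LipidA + TransIT-TKO 24 h; IL-1a HTRF; CellTiter-Glo viability; robust z vs negative-control median.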
(Time-resolved FRET reads energy transfer from a long-lived donor to a nearby acceptor.)
With GCACUGUGAAUUUGUCAUUTT against Umps, the z-score is 1.22.
CGCCUUCAUAAUGUAGUUGTT against Defb37: the z-score was 0.601.
For GGACAAGUCCUUUGCUGUGTT against Zmynd8, the z-score is -1.35.
To CCGGGUCAUUAUCUAUCAATT against Puf60 belongs -0.383; to GUUCUUCUCUGUUGGUGCUTT against Vmn1r24, -2.12 (active).
To GGUGAAUGCAAGAUCACCUTT against Myl1 belongs 0.343.
Next, GGAAGUACAAACUACUAGUTT against Mcmbp: -0.393.
Take GAUCUGGUAUGUUUGUGACTT against Olfr1414: the z-score is -1.14.
To CUACUUCGAGAACAUGGGUTT against Tpgs1 belongs -0.749.
As to GGCUUUGCUGAAUGUCUCATT against Nrn1l, the z-score is 0.443.
As to GGAGAGCUGGUGUUUUAGATT against Tnfrsf17, the z-score is 2.74 (active).
To CCUGGUGCUUCGUAAUUACTT against Cyp11a1 belongs -1.03; to GCCAAGGGUUUGAAAGCCATT against Tpm1, -0.949.
For CCUUGGAUGUAUUCAUAUATT against Prkar2a, the z-score is 0.255.
To CGUACCUAAGCAUACCAGCTT against Gpr20 belongs 4.94 (active); to GGAGCACAUCUUUUCUGCCTT against Mixl1, -1.22; to GGCUAUUGUUGGUAGAACUTT against Dek, 0.441.
Next, GGACAUCCAUUCAUGCUUUTT against Serpinb1b: -0.529.
To GGCCACAGAGCCAAAGAUUTT against Cdca7 belongs 0.808; to CCAUUUUUACCUACAUCCATT against Olfr452, 2.43 (active).
As to GUUCUAGGCCUCCUGAAGCTT against Dohh, the z-score was -0.808.
As to GCAUCUCCCUUAUGUCUGUTT against Nubp2, the z-score was 2.12 (active).
As to CCUUCGUGUUCACUUUAAGTT against Rpl17, the z-score was -1.5.
Next, GGAGGACUAGUUGUGACUUTT against Aldh1a1: -0.384.
Next, CCAAGAGUUGUCAAUAUAATT against Crisp3: 0.768; GGCAAACCUGCUUCUGCUATT against Prss52: -1.27; GCUGAUAACCUGAUCAACGTT against Nars: 0.0406.
Regarding GGCUGCUGUUAACAAGCUGTT against Wdr13, the z-score is -2.41 (active).
Next, GGUUAUGGUAUUAACAGGUTT against Slc17a4: 0.112; GGGAUUGAGAUCCUCAUACTT against Olfr1179: 0.125; GGUUGUGCAACACAGCUCUTT against Olfr218: -2.31 (active).
Regarding GGUACAAAUGCAUUGAGAGTT against Fcamr, the z-score was -1.3.
Next, GGAGAGAGGACAACUUCUCTT against Mrm1: 1.3.
To CCAUUUGAUCAAGCUUUAGTT against Spock3 belongs 0.0957; to CCUGGCUAUUGGUGAGUGATT against Slc30a3, 1.9.
To GGAAAAGAAACCAGUUUCUTT against C230012O17Rik belongs -2.07 (active); to GCCUUAGGUUGAUAGGAGGTT against Tas2r110, -0.191.
Regarding “GGUAUAUUGUGCCAGCACATT against Olfr705”, the z-score was 0.00345.
To GGUUUUUGUCCCAUCUUGGTT against Zc3h12d belongs 0.228.
On to GGCAGAGGAAAUCAUGAAGTT against Clpp, for which the z-score is -1.05.
For GGCCUCAAUGCAGUAUCAATT against Shisal2b, the z-score is 0.773.
As to GCUGCUGGAUGCAACCAAATT against Slc16a3, the z-score was -0.379.
To GGACCUAAAGUUUCUCUCATT against Ccnc belongs -0.2; to GGUGACAGUUGUUCACAAATT against 4933405O20Rik, -1.4.
GCAGAGGAGUGAAUAGAUATT against Dtx3l: the z-score is 0.45.
GGCAACACUGUGGCUAAGUTT against Ankrd13d: the z-score is 2.74 (active).
To CGUGGUAGUGAAAAUUGAGTT against Xbp1 belongs 0.282; to GGACCUUCCAGCAAGAUUUTT against Rnf13, 0.28; to GCUCAACGAAACAAUACCGTT against Il2rb, 0.737.
With GGCUUUUUGCUUCACUACUTT against Slco4c1, the z-score was 1.06.
As to GGAUGAGUUCCUUUUACUATT against Cntnap4, the z-score was 0.285.
For GCAAUGUUCUCCGUAAACATT against Acss2, the z-score is 1.15.
With GGUCAUCGGGUAAUUAAUCTT against Rad52, the z-score is -0.618.
Take GAAGACUUCGUCCUAACAGTT against Ctsg: the z-score was -0.195.
To GCAUACAAAUGCACAUUGATT against Lsg1 belongs 2.69 (active); to GAUUUCUAUACAGCCUAUCTT against Olfr799, 0.312.
To GCCACGUCUAAGUAUCAUUTT against Col6a1 belongs -0.377; to GCAUGAGUAUUCCAAGGAGTT against Arhgef7, -2.36 (active); to GGCCUUCAAAUCAUACGCUTT against Ms4a19, 0.283.
Consider AAUGCAAACAAUGCAAAUGTT against Mt2, for which the z-score was -0.174.
To CCACGCUACCUUCAAGAGATT against Clec14a belongs 0.946; to GUCGCAUCUCCAAAAAUGGTT against Olfr340, -1.46; to GCCAAUUUGAAUGGGAUGUTT against Magohb, -2.25 (active).
For GCCCUGUGCUUGGCAACAUTT against Ssbp3, the z-score is -2.36 (active).
On to CCCAACAUUAUCUUGGACCTT against Mrgpra8, for which the z-score is -0.26.
For the sequence UGCCACUGCCAAAAAAUAATT against Tex18, the z-score is -0.838.
Next, CCCGUAUGGAUGUGGUAACTT against Tmem239: -1.39.
GGAAGAAGGAACAUGAUCUTT against Mrpl52: the z-score was -0.928.
Next, CCACGACGUACAUCCAUAATT against Tmem181a: -1.02; GCUAACACAACGAGAGAAGTT against Ushbp1: -2.39 (active); GCCAUGUUAAAUUCUCUACTT against Poln: 0.575.
To GGAGAAAUUCCCUUGCCACTT against Kbtbd12 belongs -0.0157; to GCUCCUGAUCAAAUAAAGUTT against Ldhb, 0.279.
Next, GGUUAUCCAGAGAGAAGGATT against Asxl2: 0.399.
For the sequence CCAUUGAUAUUAAAUCGCUTT against Pik3cg, the z-score is -0.244.
To GGGUGAUAGCAAGACACAGTT against Olfr720 belongs 1.06; to CGGGAUCUUAGAAGAGCAATT against Ptpre, 2.6 (active); to GGAGUUCAGGAAAAUUCUUTT against Fsd1l, 0.0551.
Next, GGCCUUGAUGGUGAAGAUGTT against Vstm4: -1.79; GGCUAAACUGAAGGAAUUCTT against Fkbp10: 0.875; GGUAAAUGACAACUUUCUUTT against Slco6b1: 2.92 (active).
To GGAAGAAAGUGAAGAAGAGTT against Cdr1os belongs -0.387; to GGAAGAAGCAACCACAUUCTT against Evl, 0.898.
For CGCAGUCAAAUUUGAAAGUTT against Car5b, the z-score is 0.775.
To GGAAGGUUUCGCUUUGAAUTT against Tarm1 belongs -0.469; to GGAAUCCUCGGCAGAUAAATT against Rpl24, 2.31 (active); to GGAGAGCCUUAUUCAUCGCTT against H2-DMb2, -0.0566.
Turning to GCCAAAUAUUAUUCCUACATT against Sec63, the z-score was -0.282.
For GCUCGAGGCUUAGAAGACUTT against Hspb3, the z-score was 2.23 (active).
Next, GCUGACUGCCAAGGAUUUUTT against Ogn: -0.135; GGCAAUUCAAACAAUGCAGTT against Orm1: -1.41; GGAUAAAAGCAUUUGAGUCTT against Acp1: 0.694.
To GGCGAUCCUUACUCCAAUGTT against Zfp90 belongs 0.143.
On to GGUUUUCCUAAAGUCAACATT against Bfar, for which the z-score is -2.24 (active).
To CCGGUUACCAAUUGAUAAATT against Smc3 belongs -1.15.
For the sequence CCAAUGCCGCCAGAAGUUATT against Siah2, the z-score is 0.295.
Next, CCCACUGAUGAUUACGUUCTT against Irf5: -0.247; GGUAUGUAACGGUAUUUAATT against Gja1: 2.66 (active).
Next, GGCAUUUCUUUCACUAGCUTT against Olfr618: 0.833; CCGAUUUUUACUUUUAGCUTT against Slc16a7: 1.86; GGUCACUAUCUCUGAUUUCTT against Bpifb2: -1.38.
In the case of GCCUGUGGUAGGAUACUAUTT against Denr, the z-score was -0.964.
Turning to GCCUCACUUGAUGAAAUGGTT against Sccpdh, the z-score was -2.13 (active).
To GGAAGUAUUAAUGUACAACTT against Msmo1 belongs 0.0519; to GGUUAAGAGCGUACGUUUUTT against Tmem204, 1.46; to GCGGGUUUAUUGUCUAGAATT against Mfn2, 0.669.
Next, CCUGUUGAGUACUGUGCUGTT against Olfr987: -0.437; GGUGGUUUACCAAACGGUGTT against Ces2g: -0.00874.

These data come from PubChem BioAssay AID1508600 (Functional Genomics Laboratory (NCATS/FGL), 2020).
